Laboratory results from the supplement of paper PMC11732987, “Enantioselective OTUD7B fragment discovery through chemoproteomics screening and high-throughput optimisation” (Communications Chemistry, 2025).

Tests used:
Assay in all cases: log2 ratio of Biotin-Ahx-Ub-VS probe labelling (fragment/DMSO); higher = less target engagement (more negative = stronger competition), active = hit call of the paper (q ≤ 0.05, log2 ratio ≤ -1)
Conditions in all cases: compound concentration: 200 uM; treatment time: 3 h
ALG13 = target: T1, ALG13 (UniProt Q9NP73)
T1 sequence (whole entry): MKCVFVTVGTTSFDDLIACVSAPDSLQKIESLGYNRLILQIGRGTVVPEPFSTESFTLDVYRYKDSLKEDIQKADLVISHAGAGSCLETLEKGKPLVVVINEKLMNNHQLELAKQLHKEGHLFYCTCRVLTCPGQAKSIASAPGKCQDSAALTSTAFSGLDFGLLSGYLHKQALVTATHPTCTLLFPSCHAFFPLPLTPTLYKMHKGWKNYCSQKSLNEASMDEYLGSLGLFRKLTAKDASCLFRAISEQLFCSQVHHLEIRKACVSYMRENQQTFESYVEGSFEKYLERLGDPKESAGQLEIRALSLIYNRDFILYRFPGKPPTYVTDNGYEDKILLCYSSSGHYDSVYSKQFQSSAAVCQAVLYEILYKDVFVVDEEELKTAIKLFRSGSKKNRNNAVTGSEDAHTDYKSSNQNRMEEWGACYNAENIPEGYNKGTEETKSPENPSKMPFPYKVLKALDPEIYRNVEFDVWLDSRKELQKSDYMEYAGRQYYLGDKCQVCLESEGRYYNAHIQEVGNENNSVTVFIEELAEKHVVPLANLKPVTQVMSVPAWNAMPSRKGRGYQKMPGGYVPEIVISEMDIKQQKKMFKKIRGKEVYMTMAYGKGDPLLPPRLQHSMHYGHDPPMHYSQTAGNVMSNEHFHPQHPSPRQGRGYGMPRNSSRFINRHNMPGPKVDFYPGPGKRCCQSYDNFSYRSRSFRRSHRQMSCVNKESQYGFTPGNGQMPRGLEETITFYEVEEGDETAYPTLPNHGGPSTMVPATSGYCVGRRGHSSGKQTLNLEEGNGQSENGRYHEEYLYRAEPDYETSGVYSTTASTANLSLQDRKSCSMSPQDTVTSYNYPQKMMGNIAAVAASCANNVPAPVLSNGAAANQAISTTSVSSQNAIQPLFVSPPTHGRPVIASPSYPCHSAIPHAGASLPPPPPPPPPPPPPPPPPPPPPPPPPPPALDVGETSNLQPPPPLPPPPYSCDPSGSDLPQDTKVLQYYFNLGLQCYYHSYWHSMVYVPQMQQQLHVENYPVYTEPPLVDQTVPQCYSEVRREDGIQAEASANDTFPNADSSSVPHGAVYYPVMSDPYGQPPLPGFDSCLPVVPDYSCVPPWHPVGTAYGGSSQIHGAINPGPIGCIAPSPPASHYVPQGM
In short: (§1)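 Each value is an average log2 ratio of fragment to vehicle, tested by unpaired t-test. The underlying Spectronaut label-free quantities were global-median-normalised, and only proteins with ≥2 unique peptides were included. Triplicate HEK293T lysate samples (495 µg) were exposed to fragment at 200 µM or vehicle for 3 h, then to Biotin-Ahx-Ub-VS at 0.5 µM final for 1 h, before NeutrAvidin enrichment of labelled DUBs, LysC and trypsin digestion, and diaPASEF LC-MS/MS.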

ATXN3 = ATXN3 (UniProt P54252)
Sequence of ATXN3 (P54252 whole entry): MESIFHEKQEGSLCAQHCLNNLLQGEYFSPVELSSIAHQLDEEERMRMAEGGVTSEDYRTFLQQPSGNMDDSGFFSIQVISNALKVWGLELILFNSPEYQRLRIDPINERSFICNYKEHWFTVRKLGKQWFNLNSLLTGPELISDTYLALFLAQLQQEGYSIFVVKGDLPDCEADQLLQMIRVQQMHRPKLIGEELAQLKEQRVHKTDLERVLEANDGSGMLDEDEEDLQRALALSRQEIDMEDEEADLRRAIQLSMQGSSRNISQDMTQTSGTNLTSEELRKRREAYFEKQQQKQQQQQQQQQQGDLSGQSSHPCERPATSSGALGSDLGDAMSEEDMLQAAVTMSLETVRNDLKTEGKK
In short: as §1

BAP1 = target: T2, BAP1 (UniProt Q92560)
T2 sequence (whole entry): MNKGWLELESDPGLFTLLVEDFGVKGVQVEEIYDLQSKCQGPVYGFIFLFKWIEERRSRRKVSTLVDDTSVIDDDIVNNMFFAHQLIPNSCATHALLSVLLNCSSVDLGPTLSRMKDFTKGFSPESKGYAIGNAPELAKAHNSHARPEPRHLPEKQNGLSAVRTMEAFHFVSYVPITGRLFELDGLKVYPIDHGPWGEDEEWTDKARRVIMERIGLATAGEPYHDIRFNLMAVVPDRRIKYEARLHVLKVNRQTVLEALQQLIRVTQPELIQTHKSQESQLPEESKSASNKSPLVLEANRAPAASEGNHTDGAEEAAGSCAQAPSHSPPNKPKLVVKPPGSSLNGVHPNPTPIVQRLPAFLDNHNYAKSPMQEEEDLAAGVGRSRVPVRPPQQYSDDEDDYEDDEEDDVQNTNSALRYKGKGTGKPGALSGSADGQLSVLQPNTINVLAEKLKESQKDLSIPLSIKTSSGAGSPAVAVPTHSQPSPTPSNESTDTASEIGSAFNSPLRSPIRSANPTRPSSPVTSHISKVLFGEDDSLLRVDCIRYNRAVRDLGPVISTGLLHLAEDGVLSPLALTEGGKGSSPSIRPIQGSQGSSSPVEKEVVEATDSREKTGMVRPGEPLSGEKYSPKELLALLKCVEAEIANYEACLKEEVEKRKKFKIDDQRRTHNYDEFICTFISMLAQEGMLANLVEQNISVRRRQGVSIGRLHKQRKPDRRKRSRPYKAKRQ
In short: as §1

EIF3F = EIF3F (UniProt O00303)
Sequence of EIF3F (O00303 whole entry): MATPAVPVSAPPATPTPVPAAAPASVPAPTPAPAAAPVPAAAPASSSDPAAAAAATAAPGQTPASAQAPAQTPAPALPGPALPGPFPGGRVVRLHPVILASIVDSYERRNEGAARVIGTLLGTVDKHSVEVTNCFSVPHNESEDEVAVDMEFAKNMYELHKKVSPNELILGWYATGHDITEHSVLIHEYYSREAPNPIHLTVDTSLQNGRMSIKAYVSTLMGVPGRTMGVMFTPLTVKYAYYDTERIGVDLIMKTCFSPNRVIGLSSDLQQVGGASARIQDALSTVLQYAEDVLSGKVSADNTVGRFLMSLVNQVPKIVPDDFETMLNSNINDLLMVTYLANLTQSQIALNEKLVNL
In short: as §1

EIF3H = EIF3H (UniProt O15372)
Sequence of EIF3H (O15372 whole entry): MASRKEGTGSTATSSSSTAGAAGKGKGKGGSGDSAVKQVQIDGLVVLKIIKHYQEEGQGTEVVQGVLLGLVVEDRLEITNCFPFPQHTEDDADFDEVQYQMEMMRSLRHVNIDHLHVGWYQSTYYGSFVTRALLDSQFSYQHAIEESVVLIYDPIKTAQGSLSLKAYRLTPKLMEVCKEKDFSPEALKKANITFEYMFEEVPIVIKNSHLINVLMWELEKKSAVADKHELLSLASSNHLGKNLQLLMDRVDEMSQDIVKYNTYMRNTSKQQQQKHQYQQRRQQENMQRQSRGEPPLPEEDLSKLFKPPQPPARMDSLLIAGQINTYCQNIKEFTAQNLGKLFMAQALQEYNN
In short: as §1

FAM105A = target: T3, FAM105A (UniProt Q9NUU6)
T3 sequence (whole entry): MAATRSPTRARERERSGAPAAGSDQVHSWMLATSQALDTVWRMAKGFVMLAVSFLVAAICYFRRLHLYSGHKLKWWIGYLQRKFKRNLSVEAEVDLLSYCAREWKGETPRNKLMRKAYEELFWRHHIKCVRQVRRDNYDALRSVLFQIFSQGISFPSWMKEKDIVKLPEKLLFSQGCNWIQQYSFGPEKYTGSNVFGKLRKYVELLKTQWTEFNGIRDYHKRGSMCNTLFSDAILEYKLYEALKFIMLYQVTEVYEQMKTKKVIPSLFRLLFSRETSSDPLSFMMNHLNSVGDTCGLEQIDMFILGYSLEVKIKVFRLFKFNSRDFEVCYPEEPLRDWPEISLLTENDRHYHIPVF
In short: as §1

OTUB1 = OTUB1 (UniProt Q96FW1)
Sequence of OTUB1 (Q96FW1 whole entry): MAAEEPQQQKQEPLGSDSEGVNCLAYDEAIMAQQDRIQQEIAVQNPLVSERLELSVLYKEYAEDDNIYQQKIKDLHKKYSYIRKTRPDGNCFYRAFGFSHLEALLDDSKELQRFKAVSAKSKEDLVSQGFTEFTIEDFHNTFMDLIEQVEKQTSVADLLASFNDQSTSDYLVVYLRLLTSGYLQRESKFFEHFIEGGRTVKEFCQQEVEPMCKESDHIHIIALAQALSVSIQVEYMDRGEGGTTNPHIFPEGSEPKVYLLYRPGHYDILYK
In short: as §1

OTUD4 = target: T4, OTUD4 (UniProt Q01804)
T4 sequence (whole entry): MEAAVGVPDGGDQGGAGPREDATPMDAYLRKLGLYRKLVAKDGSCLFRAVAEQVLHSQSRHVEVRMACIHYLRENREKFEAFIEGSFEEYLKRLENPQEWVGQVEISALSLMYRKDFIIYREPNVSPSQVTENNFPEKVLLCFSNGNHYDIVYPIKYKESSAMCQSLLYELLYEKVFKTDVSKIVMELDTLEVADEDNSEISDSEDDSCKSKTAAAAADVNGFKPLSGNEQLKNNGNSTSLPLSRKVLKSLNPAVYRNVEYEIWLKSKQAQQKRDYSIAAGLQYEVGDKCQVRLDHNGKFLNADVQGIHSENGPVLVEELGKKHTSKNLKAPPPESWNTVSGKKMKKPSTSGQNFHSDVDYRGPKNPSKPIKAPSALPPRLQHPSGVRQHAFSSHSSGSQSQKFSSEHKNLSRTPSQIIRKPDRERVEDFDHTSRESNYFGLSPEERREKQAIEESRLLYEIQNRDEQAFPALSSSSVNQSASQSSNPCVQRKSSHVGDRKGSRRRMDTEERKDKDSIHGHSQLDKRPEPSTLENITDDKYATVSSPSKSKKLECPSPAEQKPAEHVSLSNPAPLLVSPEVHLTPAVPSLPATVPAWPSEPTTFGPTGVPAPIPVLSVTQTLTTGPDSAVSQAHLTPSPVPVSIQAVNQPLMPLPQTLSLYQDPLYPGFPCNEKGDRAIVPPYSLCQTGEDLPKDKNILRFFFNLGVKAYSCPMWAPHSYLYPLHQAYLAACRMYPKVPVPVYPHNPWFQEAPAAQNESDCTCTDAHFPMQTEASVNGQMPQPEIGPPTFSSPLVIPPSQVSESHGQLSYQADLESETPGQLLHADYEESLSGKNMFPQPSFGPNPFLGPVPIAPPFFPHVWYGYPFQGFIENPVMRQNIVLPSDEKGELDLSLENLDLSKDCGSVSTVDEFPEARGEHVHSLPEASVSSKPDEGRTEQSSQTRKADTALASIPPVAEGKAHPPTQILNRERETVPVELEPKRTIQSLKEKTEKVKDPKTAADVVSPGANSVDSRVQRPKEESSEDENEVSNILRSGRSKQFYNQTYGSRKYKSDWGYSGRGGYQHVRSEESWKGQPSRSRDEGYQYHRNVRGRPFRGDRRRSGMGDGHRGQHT
In short: as §1

OTUD5 = target: T5, OTUD5 (UniProt Q96G74)
T5 sequence (whole entry): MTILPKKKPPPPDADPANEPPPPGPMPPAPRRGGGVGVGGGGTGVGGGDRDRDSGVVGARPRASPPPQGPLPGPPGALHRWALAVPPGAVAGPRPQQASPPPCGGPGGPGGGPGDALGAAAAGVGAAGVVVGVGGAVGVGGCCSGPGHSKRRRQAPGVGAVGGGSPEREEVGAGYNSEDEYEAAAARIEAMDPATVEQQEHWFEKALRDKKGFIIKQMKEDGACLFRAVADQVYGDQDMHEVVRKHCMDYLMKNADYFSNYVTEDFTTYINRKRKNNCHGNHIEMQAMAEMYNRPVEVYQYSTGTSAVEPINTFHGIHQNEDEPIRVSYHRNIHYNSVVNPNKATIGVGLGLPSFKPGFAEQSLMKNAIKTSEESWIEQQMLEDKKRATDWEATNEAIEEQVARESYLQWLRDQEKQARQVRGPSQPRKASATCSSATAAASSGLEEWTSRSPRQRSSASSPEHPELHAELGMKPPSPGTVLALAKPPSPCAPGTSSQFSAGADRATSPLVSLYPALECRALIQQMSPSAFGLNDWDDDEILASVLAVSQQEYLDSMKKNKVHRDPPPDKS
In short: as §1

Measured: log2 ratio of Biotin-Ahx-Ub-VS probe labelling

O=C(CCl)N1CCOC(CCc2ccccc2)C1 (centres undefined)
inactive: ALG13 -0.284 | ATXN3 -0.798 | EIF3F -0.348 | EIF3H 0.0677 | FAM105A -0.23 | OTUB1 -0.408 | OTUD4 -0.558 | OTUD5 -0.502
active: BAP1 -1.1
